Measured values from PubChem BioAssay AID504850 (National Center for Advancing Translational Sciences (NCATS), 2011).
About 1,200 (52%) of roughly 2,300 compounds were called active. Inconclusive results (about 34%) are left out. The call rests on the fitted dose curve; in most records, active means well fitted inhibition curve with a large enough effect; inconclusive means small, poorly fitted or top-dose-only effect, or effect the other way; inactive means no such curve, though single readings can be large or run the other way. The set was probably picked from earlier hits. The list shows a part of the results.
On the % scale 0 is the no-effect control and ±100 the full control effect; potency means the concentration at half of the fitted maximal effect.

Assay: Confirmation screen for delayed death inhibitors of the malarial parasite plastid, 48 hour incubation; further: nearly all actives have a fitted effect of over 65% in size
Details: P. falciparum-infected erythrocytes, luciferase growth; series mostly up to 28.7 µM; activity change, negative = inhibition: at the top concentration
Procedure, shortened: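 Single-generation (48 h, 37 C) exposure of integrated firefly luciferase-reporter P. falciparum in red cells, 0.1% parasitemia at 2% hematocrit, Albumax-supplemented RPMI. Falling luciferase signal marks parasite growth inhibition.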
With Cc1ccc(Oc2nc3ccccn3c(=O)c2/C=C(\C#N)C(=O)NC2CCS(=O)(=O)C2)c(C)c1 (stereo unspecified) the Potency was 12.6 µM (active).
With Cc1cccc(C)c1Nc1c(-c2ccc(N3CCOCC3)cc2)nc2ncccn12 the Potency was 12.6 µM (active).
With Cc1noc(/C=C/c2nn(C)cc2Cl)c1[N+](=O)[O-] the Potency was 12.6 µM (active).
In the case of CCn1c2ccccc2c2c3ncc4cccn4c3ccc21, the Potency is reported as 14.1 µM (active).
With COc1ccc(Cl)cc1NC(=O)C(C)NC(c1ccccc1)c1ccccc1 (stereo unspecified) the Potency was 8.91 µM (active).
In the case of COc1ccc(-c2cc(C(=O)N/N=C/c3sccc3C)c3ccccc3n2)c(OC)c1, the Potency is reported as 12.6 µM (active).
For O=[N+]([O-])c1ccc(CNC2CCCc3ccccc32)cc1 (stereo unspecified), the “activity change, negative = inhibition” value was -49.5% (inactive).
For CCN(CC)CCNC(=O)C1c2cc(OC)c(OC)cc2C(=O)N2CCc3ccccc3C12 (stereo unspecified), the Potency was 7.08 µM (active).
In the case of COc1ccc(/C=N/NC(=O)c2cc(-c3ccccc3OC(C)C)nc3ccccc23)cc1CN1CCOCC1, the “activity change, negative = inhibition” value is reported as -26.3% (inactive).
With O=C1C(=O)c2ccccc2C(O)=C1C1CCC(c2ccc(Cl)cc2)CC1 (stereo unspecified) the Potency was 0.02 µM (active).
With COC(=O)C(NC(=O)c1ccccc1C)(Nc1ncc(S(=O)(=O)c2ccc([N+](=O)[O-])cc2)s1)C(F)(F)F (stereo unspecified) the Potency was 7.94 µM (active).
With O=C(CCl)NCCN1C(=O)S/C(=C\c2cccnc2)C1=O the Potency was 7.94 µM (active).
With COc1ccccc1-c1cc(C(=O)N/N=C/c2sccc2C)c2ccccc2n1 the Potency was 3.98 µM (active).
In the case of Cc1cc(C)cc(NC(=O)c2ccc(CN3CCc4ccccc4C3)cc2)c1, the Potency is reported as 14.1 µM (active).
For CCc1nn2c(=O)cc(COc3ccc(NC(=O)c4ccco4)cc3)nc2s1, the “activity change, negative = inhibition” value was -43.4% (inactive).
With O=C(CN1C2=NCCCN2c2ccccc21)c1ccc2c(c1)OCO2 the Potency was 11.2 µM (active).
With Cc1ccc(NC(=O)CSc2cccc3cccnc23)c(C)c1 the “activity change, negative = inhibition” value was -34.4% (inactive).
With COc1ccc(NC2=C(NC(C)=O)C(=O)c3ccccc3C2=O)cc1 the Potency was 7.08 µM (active).
In the case of CC(C)(C)C(=O)/C(=C\c1cccc([N+](=O)[O-])c1)n1cncn1, the Potency is reported as 14.1 µM (active).
For CC1=NCCN1CCNC(=O)Nc1ccc(F)cc1, the “activity change, negative = inhibition” value was 2.48% (inactive).
With COc1ccccc1Nc1nnc(SCc2cc(=O)n3ccsc3n2)s1 the Potency was 12.6 µM (active).
For COc1ccc(NC(=O)Cc2ccc(Cl)cc2)cc1S(=O)(=O)N1CCCCC1, the Potency was 12.6 µM (active).
With CCOc1ccc(C2C3=C(Nc4nc(N)[nH]c(=O)c42)c2ccccc2C3=O)cc1 (stereo unspecified) the Potency was 14.1 µM (active).
For Cc1ccc(C(=O)NCCc2nnc3ccc(SCC(=O)NCc4ccc(F)cc4)nn23)cc1, the Potency was 10 µM (active).
In the case of CCN1CCN(c2ccc(S(=O)(=O)N3CCCCC3)cc2NC(=O)COc2cc(C)ccc2Cl)CC1, the Potency is reported as 14.1 µM (active).
In the case of CC(C)(C)NC(=O)[C@H]1CN(Cc2cccnc2)CCN1C[C@@H](O)C[C@@H](Cc1ccccc1)C(=O)N[C@H]1c2ccccc2C[C@H]1O, the Potency is reported as 7.94 µM (active).
With Cc1nn(Cc2ccccc2Cl)c(C)c1C(=O)Nc1nnc(C2CC2)s1 the Potency was 11.2 µM (active).
With CC(C)N1C/C(=C/c2ccsc2)C(=O)/C(=C/c2ccsc2)C1 the Potency was 5.01 µM (active).
For CCN(CC)CCC[C@H](C)Nc1ccnc2cc(Cl)ccc12, the Potency was 0.501 µM (active).
With CC[C@H]1OC(=O)[C@H](C)[C@@H](O[C@H]2C[C@@](C)(OC)[C@@H](O)[C@H](C)O2)C(C)[C@@H](O[C@@H]2O[C@H](C)C[C@H](N(C)C)[C@@H]2O)[C@](C)(OC)C[C@@H](C)C(=O)[C@H](C)[C@@H](O)[C@]1(C)O (stereo partly specified) the “activity change, negative = inhibition” value was -15.5% (inactive).
With COC(=O)c1cn(C)c2ccc(S(=O)(=O)N3CCCC3)cc2c1=O the “activity change, negative = inhibition” value was -9.9% (inactive).
In the case of CCOC(=O)C1CCCCN1Cc1cccc(OCc2ccccc2)c1 (stereo unspecified), the Potency is reported as 14.1 µM (active).
With CCCC1O[C@@H]2CC3C4CCC5=CC(=O)C=C[C@]5(C)C4C(OC(C)=O)C[C@]3(C)[C@]2(C(=O)COC(C)=O)O1 (stereo partly specified) the Potency was 7.08 µM (active).
In the case of O=C(/C=C/Sc1ncn[nH]1)c1ccc(Cl)cc1, the Potency is reported as 12.6 µM (active).
With Fc1ccc(CNc2ccc(N3CCN(Cc4ccccc4)CC3)cc2)cc1 the Potency was 12.6 µM (active).
With Cc1cccc(NC(=O)C(C)Sc2nc3ccccc3c(=O)n2CCCN2CCOCC2)c1 (stereo unspecified) the Potency was 12.6 µM (active).
For CN1CCN(C(=O)CCN2C(=O)/C(=C\c3ccc(Cl)cc3)SC2=S)CC1, the “activity change, negative = inhibition” value was -20.3% (inactive).
In the case of COc1ccc(C)c2sc(NC(=O)CCS(=O)(=O)c3ccccc3)nc12, the “activity change, negative = inhibition” value is reported as -24.2% (inactive).
In the case of Cc1ccc(-c2cc(NC(=O)CCl)n(-c3ccccc3)n2)cc1, the Potency is reported as 10 µM (active).
With CC(C)N(C(=O)CSc1nnc(-c2ccc3c(c2)OCO3)n1C)C(C)C the Potency was 11.2 µM (active).
For Clc1ccc(-c2c[n+](Cc3ccc(Br)cc3)c3n2CCCCC3)cc1, the Potency was 0.199 µM (active).
With C/C(=N\NC(=O)c1ccc(Cl)c(Cl)c1)c1ccc(Br)s1 the Potency was 3.55 µM (active).
In the case of Cc1ccc(N(Cc2ccco2)C(=O)c2ccc(N3CCCCC3)c([N+](=O)[O-])c2)cc1, the Potency is reported as 11.2 µM (active).
For CC(Oc1ccc(Br)cc1)C(=O)N1CCN(c2ccccn2)CC1 (stereo unspecified), the Potency was 15.8 µM (active).
In the case of CN(Cc1cccc(Cl)c1Cl)C(=O)c1ccc(NC(=O)CC#N)cc1, the Potency is reported as 3.98 µM (active).
With COc1ccc(CCN2CCCn3c2nc2c3c(=O)n(Cc3ccccc3F)c(=O)n2C)cc1OC the Potency was 5.01 µM (active).
With N#Cc1cc(C(=O)c2cc(Cl)ccc2O)cn(-c2ccccc2)c1=O the Potency was 14.1 µM (active).
For CC(C)c1ccc(/C=C/C(=O)NC(=S)NN2CCOCC2)cc1, the “activity change, negative = inhibition” value was -43.1% (inactive).
For COC(=O)C(=Cc1ccccc1[N+](=O)[O-])C(=O)OC, the Potency was 4.47 µM (active).
In the case of Cc1cc(NC(=O)CN2C(=O)NC(c3ccccc3)(c3ccc(C)c(C)c3)C2=O)no1 (stereo unspecified), the Potency is reported as 14.1 µM (active).
With CC[C@@H](C)C(NC(=O)OC(C)(C)C)c1cn([C@@H](Cc2ccc(O)cc2)C(=O)N2CCN(C(=O)OC(C)(C)C)CC2)nn1 (stereo partly specified) the Potency was 12.6 µM (active).
For CC(C)N1CCC2(CC1)N=C(c1ccc3c(c1)OCO3)CC(c1cc(Cl)ccc1O)N2 (stereo unspecified), the Potency was 2.82 µM (active).
With COc1cc(/C=N/NC(=S)Nc2cccc(S(=O)(=O)N(C)C)c2)cc(OC)c1O the “activity change, negative = inhibition” value was -5.26% (inactive).
With Cc1ccsc1/C=N/NC(=O)c1nnn(-c2nonc2N)c1-c1ccc2c(c1)OCO2 the Potency was 1.26 µM (active).
With Cn1cc([N+](=O)[O-])c(C(=O)Nc2ccn(C34CC5CC(CC(C5)C3)C4)n2)n1 the “activity change, negative = inhibition” value was -7.7% (inactive).
For OC1(c2cccs2)CN(c2ccc(Cl)cc2)C2=[N+]1CCCC2 (stereo unspecified), the Potency was 10 µM (active).
For CCC(C(=O)O)C1OC(C(C)C(O)C(C)C(=O)C(CC)C2OC3(C=CC(O)C4(CCC(C)(C5CCC(O)(CC)C(C)O5)O4)O3)C(C)CC2C)C(C)CC1C (stereo unspecified), the Potency was 0.251 µM (active).
In the case of CCOc1cc(/C=C2/C(=O)ON=C2C)ccc1OCc1ccccc1, the “activity change, negative = inhibition” value is reported as -1.49% (inactive).
In the case of Cc1cccc(C)c1N1CCN(C(=O)c2ccc3c(c2)OCO3)CC1, the Potency is reported as 15.8 µM (active).
For O=[N+]([O-])c1ccc(Sc2cccc3cccnc23)c([N+](=O)[O-])c1, the Potency was 4.47 µM (active).
In the case of O=C(NCCN1CCN(c2ccc([N+](=O)[O-])cc2)CC1)NCc1ccccc1, the Potency is reported as 12.6 µM (active).
With N=C(N)c1ccc(OCCCCCOc2ccc(C(=N)N)cc2)cc1 the Potency was 1 µM (active).
With CCc1nc(Nc2ccncc2)c2oc3ccccc3c2n1 the Potency was 10 µM (active).
With CC(=O)/C(C#N)=C1\NC(=O)C(Cc2cc(Cl)ccc2Cl)S1 (stereo unspecified) the Potency was 14.1 µM (active).
With CN(C)c1cc[n+](CC(=O)Nc2ccc(OC(F)F)cc2)cc1 the Potency was 2.82 µM (active).
For Cc1cc(C)nc(SCc2nnc(SCC(=O)Nc3nc(-c4ccccc4)cs3)n2C)n1, the Potency was 14.1 µM (active).
With Cc1cccc[n+]1CC(=O)c1ccc(NC(=O)c2ccccc2)cc1 the Potency was 7.94 µM (active).
For COC(=O)[C@@]12CCCN1[C@H](c1ccc(-c3cccc(Cl)c3)c(OC)c1)[C@H]1C(=O)N(C)C(=O)[C@H]12, the Potency was 2.82 µM (active).
With COc1cc2cc[n+](Cc3ccc([N+](=O)[O-])cc3)cc2cc1OC the Potency was 5.01 µM (active).
For Brc1ccccc1-c1nnc(COc2ncnc3c2cnn3-c2ccccc2)o1, the “activity change, negative = inhibition” value was -15.7% (inactive).
For O=C1NC(=S)S/C1=C\C=C\c1ccc([N+](=O)[O-])o1, the Potency was 1.78 µM (active).
In the case of Cn1c2ccccc2c(=O)c2ccc(C#Cc3ccc(N)cc3)cc21, the Potency is reported as 12.6 µM (active).
For CCN(CC)S(=O)(=O)c1ccc(C2=NOC3(C2)N(C)c2ccccc2C3(C)C)cc1 (stereo unspecified), the Potency was 12.6 µM (active).
For O=C(O)CCCN1C(=O)/C(=C\C(Cl)=C\c2ccccc2)SC1=S, the Potency was 14.1 µM (active).
For CC(C)(C)c1nc(SCC(=O)Nc2ccc(N3CCOCC3)cc2)c2ccccc2n1, the Potency was 11.2 µM (active).
In the case of Cc1c(OCC(=O)NCc2cccnc2)ccc2c3c(c(=O)oc12)CCC3, the “activity change, negative = inhibition” value is reported as -10.9% (inactive).
In the case of CC(C)C[C@H](NC(=O)c1nc[nH]c1C(=O)N(C)Cc1ccccc1)C(=O)OC(C)(C)C, the Potency is reported as 11.2 µM (active).
For Cc1ccc(-c2nnn(CC(=O)Nc3ccc4nn(-c5ccccc5)nc4c3)n2)o1, the “activity change, negative = inhibition” value was -6.32% (inactive).
In the case of O=C(C=C=Nc1ccccc1)C(=O)N=C=Cc1ccccc1, the Potency is reported as 14.1 µM (active).
With O=C(c1ccc(OC2CCN(Cc3ccccc3OC(F)F)CC2)cc1)N1CCCC1 the Potency was 2.24 µM (active).
In the case of CCOc1ccccc1CN1CCN(Cc2ccc3cccc(OC)c3n2)CC1CCO (stereo unspecified), the Potency is reported as 14.1 µM (active).
In the case of Cc1ccc(S(=O)(=O)C2(C(=O)N3CCCCCC3)CC2)cc1, the “activity change, negative = inhibition” value is reported as -19.3% (inactive).
For CCCCOc1ccc(N2C(N)=NC(N)=NC23CCCCC3)cc1, the Potency was 2 µM (active).
For NC(=O)CC(NC(=O)Cc1ccc(Br)cc1)c1ccc(NC2CC3CCC2C3)c([N+](=O)[O-])c1 (stereo unspecified), the Potency was 15.8 µM (active).
For CN(CCCN1CCOCC1)C(=O)c1ccc2nc(Cc3cccc(Cl)c3)oc2c1, the Potency was 14.1 µM (active).
In the case of O=C(c1ccc([N+](=O)[O-])cc1)n1nc(-c2ccccc2)nc1NCc1ccc(F)cc1, the “activity change, negative = inhibition” value is reported as -27.9% (inactive).
